# The whole screen tested about 5,500 compounds, of which about 2,000 (36%) were called active. Inconclusive results (about 18%) are left out. The list shows a part of the results. Unmarked numbers belong to inactive results. No stated cut-off is given here; in the data, active means normalized growth mostly below about 0.91 (no sharp cut-off); inconclusive means no clear call, values can overlap the other calls; inactive means mostly above about 0.92.
# Assay: chemical genetic growth profiling, strain panel (AID 1159580);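 further: tested at 20 µM; growth read once vehicle control cultures reached saturation at 30 °C; 1 = growth at the plate median or of vehicle wells; lower values mean less growth of the strain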
# Settings: growth OD
smiles,measurement,setting,value
COc1ccc2c(c1)O[C@H]1c3ccc(OC)cc3OC[C@@H]21,normalized growth,"S. cerevisiae deletion strains, locus YJR075W, strain HOC1, active compounds read low",0.969
same,normalized growth,"S. cerevisiae deletion strains, locus YKL009W, strain mrt4, active compounds read low",0.837 (active)
same,normalized growth,"S. cerevisiae deletion strains, locus YKL068W, active compounds read low",0.99
same,normalized growth,"S. cerevisiae deletion strains, locus YKL085W, strain MDH1 (second series), active compounds read low",0.98
same,normalized growth,"S. cerevisiae deletion strains, locus YKL085W, strain MDH1, active compounds read low",0.98
same,normalized growth,"S. cerevisiae deletion strains, locus YKL160W, strain elf1, active compounds read low",1.03
same,normalized growth,"S. cerevisiae deletion strains, locus YKL190W, strain CNB1, active compounds read low",1.01
same,normalized growth,"S. cerevisiae deletion strains, locus YKR001C, strain vps1, active compounds read low",0.936
same,normalized growth,"S. cerevisiae deletion strains, locus YKR026C, strain gcn3, active compounds read low",1.02
same,normalized growth,"S. cerevisiae deletion strains, locus YKR091W, strain srl3, active compounds read low",1.03
same,normalized growth,"S. cerevisiae deletion strains, locus YLL001W, strain dnm1, active compounds read low",1.02
same,normalized growth,"S. cerevisiae deletion strains, locus YLL026W, active compounds read low",1.03
same,normalized growth,"S. cerevisiae deletion strains, locus YLL041C, strain sdh2, active compounds read low",1.03
same,normalized growth,"S. cerevisiae deletion strains, locus YLR027C, strain aat2, active compounds read low",1.01
same,normalized growth,"S. cerevisiae deletion strains, locus YLR039C, strain RIC1, active compounds read low",0.767
same,normalized growth,"S. cerevisiae deletion strains, locus YLR058C, strain SHM2, active compounds read low",0.957
same,normalized growth,"S. cerevisiae deletion strains, locus YLR102C, strain apc9, active compounds read low",0.949
same,normalized growth,"S. cerevisiae deletion strains, locus YLR113W, strain HOG1, active compounds read low",1.02
same,normalized growth,"S. cerevisiae deletion strains, locus YLR221C, strain rsa3, active compounds read low",1.02
same,normalized growth,"S. cerevisiae deletion strains, locus YLR258W, strain gsy2, active compounds read low",1.03
same,normalized growth,"S. cerevisiae deletion strains, locus YLR262C, strain YPT6 (second series), active compounds read low",1
same,normalized growth,"S. cerevisiae deletion strains, locus YLR262C, strain YPT6, active compounds read low",0.744
same,normalized growth,"S. cerevisiae deletion strains, locus YLR268W, strain sec22, active compounds read low",0.9
same,normalized growth,"S. cerevisiae deletion strains, locus YLR320W, strain mms22, active compounds read low",1.02
same,normalized growth,"S. cerevisiae deletion strains, locus YLR330W, strain CHS5, active compounds read low",0.975
same,normalized growth,"S. cerevisiae deletion strains, locus YLR342W, strain FKS1, active compounds read low",1.02
same,normalized growth,"S. cerevisiae deletion strains, locus YLR357W, strain rsc2, active compounds read low",0.99
same,normalized growth,"S. cerevisiae deletion strains, locus YLR370C, strain arc18, active compounds read low",1.03
same,normalized growth,"S. cerevisiae deletion strains, locus YLR371W, strain rom2, active compounds read low",0.972
same,normalized growth,"S. cerevisiae deletion strains, locus YLR384C, strain iki3, active compounds read low",1.03
same,normalized growth,"S. cerevisiae deletion strains, locus YLR418C, strain cdc73, active compounds read low",0.691 (active)
same,normalized growth,"S. cerevisiae deletion strains, locus YML016C, strain PPZ1, active compounds read low",0.985
same,normalized growth,"S. cerevisiae deletion strains, locus YML032C, strain rad52, active compounds read low",0.873 (active)
same,normalized growth,"S. cerevisiae deletion strains, locus YML120C, strain ndi1, active compounds read low",1.02
same,normalized growth,"S. cerevisiae deletion strains, locus YML124C, strain tub3, active compounds read low",0.95
same,normalized growth,"S. cerevisiae deletion strains, locus YMR058W, strain fet3, active compounds read low",1.02
same,normalized growth,"S. cerevisiae deletion strains, locus YMR078C, strain ctf18, active compounds read low",0.915
same,normalized growth,"S. cerevisiae deletion strains, locus YMR125W, strain sto1, active compounds read low",1.02
same,normalized growth,"S. cerevisiae deletion strains, locus YMR129W, active compounds read low",1.03
same,normalized growth,"S. cerevisiae deletion strains, locus YMR205C, strain PFK2, active compounds read low",1.04
same,normalized growth,"S. cerevisiae deletion strains, locus YMR223W, strain ubp8, active compounds read low",0.92
same,normalized growth,"S. cerevisiae deletion strains, locus YMR231W, strain pep5, active compounds read low",1.03
same,normalized growth,"S. cerevisiae deletion strains, locus YMR307W, strain GAS1, active compounds read low",0.927
same,normalized growth,"S. cerevisiae deletion strains, locus YNL067W, strain RPL9B, active compounds read low",0.989
same,normalized growth,"S. cerevisiae deletion strains, locus YNL071W, strain lat1, active compounds read low",1.01
same,normalized growth,"S. cerevisiae deletion strains, locus YNL153C, strain GIM3, active compounds read low",0.953
same,normalized growth,"S. cerevisiae deletion strains, locus YNL183C, strain NPR1, active compounds read low",0.946
same,normalized growth,"S. cerevisiae deletion strains, locus YNL209W, strain ssb2, active compounds read low",1.01
same,normalized growth,"S. cerevisiae deletion strains, locus YNL233W, strain BNI4, active compounds read low",0.953
same,normalized growth,"S. cerevisiae deletion strains, locus YNL248C, strain rpa49, active compounds read low",1.02
same,normalized growth,"S. cerevisiae deletion strains, locus YNL250W, strain rad50, active compounds read low",0.993
same,normalized growth,"S. cerevisiae deletion strains, locus YNL271C, strain bni1, active compounds read low",0.944
same,normalized growth,"S. cerevisiae deletion strains, locus YNL298W, strain CLA4, active compounds read low",0.908 (active)
same,normalized growth,"S. cerevisiae deletion strains, locus YNL307C, strain MCK1, active compounds read low",0.475 (active)
same,normalized growth,"S. cerevisiae deletion strains, locus YNL322C, strain KRE1 (second series), active compounds read low",1.04
same,normalized growth,"S. cerevisiae deletion strains, locus YNR049C, strain mso1, active compounds read low",1.02
same,normalized growth,"S. cerevisiae deletion strains, locus YNR052C, strain pop2, active compounds read low",0.963
same,normalized growth,"S. cerevisiae deletion strains, locus YOL012C, strain htz1",1.39
same,normalized growth,"S. cerevisiae deletion strains, locus YOL147C, strain pex11, active compounds read low",0.886 (active)
same,normalized growth,"S. cerevisiae deletion strains, locus YOR001W, strain rrp6, active compounds read low",1.02
same,normalized growth,"S. cerevisiae deletion strains, locus YOR061W, strain CKA2, active compounds read low",0.997
same,normalized growth,"S. cerevisiae deletion strains, locus YOR069W, strain VPS5, active compounds read low",0.982
same,normalized growth,"S. cerevisiae deletion strains, locus YOR070C, strain gyp1, active compounds read low",1.01
same,normalized growth,"S. cerevisiae deletion strains, locus YOR080W, strain dia2, active compounds read low",1.02
same,normalized growth,"S. cerevisiae deletion strains, locus YOR083W, strain WHI5, active compounds read low",1.03
same,normalized growth,"S. cerevisiae deletion strains, locus YOR106W, strain vam3, active compounds read low",1.03
same,normalized growth,"S. cerevisiae deletion strains, locus YOR136W, strain idh2, active compounds read low",0.953
same,normalized growth,"S. cerevisiae deletion strains, locus YOR144C, strain elg1, active compounds read low",0.951
same,normalized growth,"S. cerevisiae deletion strains, locus YOR184W, strain ser1, active compounds read low",0.685 (active)
same,normalized growth,"S. cerevisiae deletion strains, locus YOR231W, strain MKK1, active compounds read low",0.979
same,normalized growth,"S. cerevisiae deletion strains, locus YOR265W, strain rbl2, active compounds read low",1.03
same,normalized growth,"S. cerevisiae deletion strains, locus YOR270C, strain vph1, active compounds read low",1.01
same,normalized growth,"S. cerevisiae deletion strains, locus YOR290C, strain snf2, active compounds read low",1.04
same,normalized growth,"S. cerevisiae deletion strains, locus YOR316C, strain cot1, active compounds read low",0.962
same,normalized growth,"S. cerevisiae deletion strains, locus YPL051W, strain arl3, active compounds read low",1.03
same,normalized growth,"S. cerevisiae deletion strains, locus YPL078C, strain atp4, active compounds read low",1.04
same,normalized growth,"S. cerevisiae deletion strains, locus YPL106C, strain sse1, active compounds read low",1.03
same,normalized growth,"S. cerevisiae deletion strains, locus YPL240C, strain hsp82, active compounds read low",1.02
same,normalized growth,"S. cerevisiae deletion strains, locus YPL241C, strain CIN2, active compounds read low",0.982
same,normalized growth,"S. cerevisiae deletion strains, locus YPL256C, strain CLN2, active compounds read low",0.939
same,normalized growth,"S. cerevisiae deletion strains, locus YPR119W, strain clb2, active compounds read low",0.939
same,normalized growth,"S. cerevisiae deletion strains, locus YPR141C, strain kar3, active compounds read low",0.975
same,normalized growth,"S. cerevisiae deletion strains, locus YPR163C, strain tif3, active compounds read low",0.677 (active)
same,normalized growth,"S. cerevisiae deletion strains, locus YPR167C, strain met16, active compounds read low",0.907 (active)
same,normalized growth,"S. cerevisiae deletion strains, strain wtn01, active compounds read low",0.886 (active)
same,normalized growth,"S. cerevisiae strains, strain wild type, active compounds read low",1.01
